Survival data for 57 molecules are collected here from PubChem BioAssay AID463173 (ICCB-Longwood Screening Facility, Harvard Medical School, 2010).

Out of some 52,000 compounds screened, about 4,300 (8.3%) were called active. Shown is part of a subset that was picked to be rich in actives. Values without a mark were called inactive. Rule as the data show it: active = survival mostly below about 52% (no sharp cut-off); inactive = mostly above about 56%.

This test relates to DeltatarO mutant. Description: growth inhibition of S. aureus wild type versus tarO mutant, primary screen, teichoic acid synthesis inhibitors, RN4220, OD600 (AID 463173). Particulars: OD600, 18 h, hits give low values, screened at 18.75 µg/mL (by protocol).
`COc1ccc(-c2noc(-c3ccc(NCCc4ccccc4)c([N+](=O)[O-])c3)n2)cc1`: the survival is 42% (active).

On to `Cc1cccc(NC(=O)CSc2nc3ccc(NC(=O)c4ccco4)cc3s2)c1`, for which the survival is 66%.

`CCOc1ccc(-c2cc(-c3nc(-c4cc(OC)c(OC)c(OC)c4)no3)[nH]n2)cc1Cl`: the survival is 96%.

Regarding `CCCC(=O)Nc1ccc(NC(=O)c2sc3ccccc3c2Cl)cc1`, the survival was 109%.

In the case of `CCN(CC)C(=O)N1CCN(C(=O)N(CC)CC)CC1`, the survival was 79%.

On to `COc1cc(NC(=O)CCc2c(C)nc3c4c(C)cc(C)nc4nn3c2C)cc(OC)c1`, for which the survival was 74%.

`Cc1ccccc1C(=O)Nc1cccc(OCc2cc(=O)n3c4c(sc3n2)CCCC4)c1`: the survival is 101%.

`COc1ccc(-c2nc(SCC(=O)NC3CCCC3)c(-c3ccccc3)[nH]2)cc1OC`: the survival was 65%.

Consider `CCc1ccc(NC(=O)CC2C(=O)N(c3cccc(OC)c3)C(=O)N2Cc2ccco2)cc1` (configuration not stated), for which the survival was 25% (active).

Regarding `COc1ccccc1-c1ncnn1-c1sc2c(c1C#N)CCCCC2`, the survival was -2% (active).

With `CCOc1ccc(CCNC(=O)CCCc2nnc3n(C)c(=O)c4sccc4n23)cc1OCC`, the survival is 93%.

For `COc1ccc(C(=O)Nc2cccc(OCc3cc(=O)n4c5c(sc4n3)CCCC5)c2)cc1`, the survival is 55%.

Turning to `COc1cccc(CC(=O)Nc2ccc(-c3nc4ccccc4s3)cc2)c1`, the survival was 0% (active).

`O=C(CSc1nc2c([nH]c3ccccc32)c(=O)n1-c1ccc(Cl)cc1)N1CCCCCC1`: the survival is 76%.

On to `CCN1C(=O)c2ccccc2Sc2ccc(NC(=O)Nc3cc(C)cc(C)c3)cc21`, for which the survival is 67%.

Take `CCc1ccc(NC(=O)N(Cc2c[nH]c3ccccc23)C2CCCCC2)cc1`: the survival is 84%.

For `COc1ccc(C)cc1-n1c(-c2ccc(C)cc2)cc2c1CC(C)(C)CC2=O`, the survival was 114%.

Turning to `CCOc1ccc(S(=O)(=O)Nc2ccc3c(c2)c(C(C)=O)c(C)n3S(=O)(=O)c2ccc(OCC)cc2)cc1`, the survival is 67%.

Take `COc1ccc(NC(=O)c2c(NC(=O)c3cccc(C)c3)sc3c2CCCC3)cc1`: the survival was 75%.

With `COc1ccc(CN(Cc2ccco2)C(=O)c2cc3ccccc3oc2=O)c(OC)c1`, the survival is 40% (active).

As to `Cc1ccc(C)c(Cn2c(=O)n(CCCCC(=O)NCc3ccccc3Cl)c(=O)c3ccccc32)c1`, the survival was 107%.

In the case of `COc1cccc2cc(C(=O)N3CCN(c4cc(C)ccc4C)CC3)c(=O)oc12`, the survival was 56%.

For the molecule `O=C(Nc1ccc2c(c1)N(C1CCCC1)C(=O)c1ccccc1S2)c1ccccc1`, the survival is 60%.

Turning to `CCCCNC(=O)CSc1nc(-c2ccc(OC)cc2)cc(C(F)(F)F)n1`, the survival was 66%.

On to `COc1ccc(-c2c(C)c3cc(OC(=O)N4CCOCC4)ccc3oc2=O)cc1OC`, for which the survival is 47% (active).

`CC(=O)N1CCc2cc(Br)cc(S(=O)(=O)CCC(=O)Nc3ccc(C)cc3Cl)c21`: the survival is 47% (active).

Take `O=C(Cn1cc(C(=O)C(F)(F)F)c2ccccc21)N1CCCCCC1`: the survival is 56%.

On to `COc1ccc(S(=O)(=O)Nc2cc3c(cc2NCc2ccccc2)n(C)c(=O)n3C)cc1`, for which the survival was 69%.

As for `CCn1c(=O)c2sccc2n2c(CCC(=O)Nc3ccc(OC)cc3OC)nnc12`, the survival was 82%.

For `Fc1ccccc1N1CCN(c2ncc3c(n2)CCN(Cc2ccc(Br)s2)C3)CC1`, the survival was 66%.

`CCCOc1ccc(NC(=O)CC2C(=O)N(c3ccc(C)cc3)C(=O)N2Cc2cccc(OC)c2)cc1` (configuration not stated): the survival was 46% (active).

Consider `CC(C)(C)C(=O)N1CCN(c2nc3c(F)cccc3s2)CC1`, for which the survival is 82%.

For `O=C(/C=C/c1cn(CC(O)CN2CCCCCC2)c2ccccc12)c1ccccc1` (configuration not stated), the survival is 49%.

Take `COc1ccc(-n2cc(C(=O)NCCc3ccc(C)cc3)c3ccccc3c2=O)cc1`: the survival was 53%.

For the molecule `O=C(CSc1ncc2c(n1)-c1ccccc1N(Cc1ccccc1)S2(=O)=O)Nc1ccccc1`, the survival is -5% (active).

For `COc1ccc(NC(=O)c2cc(S(=O)(=O)N3CCOCC3)ccc2OC)cc1`, the survival is 89%.

Turning to `COc1ccc(CNC(=O)c2cc(-c3ccc(C)cc3)nc3n[nH]c(-c4ccc(Br)cc4)c23)cc1`, the survival was 74%.

Turning to `Cc1ccc(NC(=O)CCc2nc3cccnc3n2-c2ccccc2)cc1Cl`, the survival is 64%.

In the case of `CS(=O)(=O)c1ncc(Cl)c(C(=O)Nc2c(C(=O)c3ccc(Cl)cc3)oc3ccccc23)n1`, the survival was 109%.

On to `COc1cccc(C(=O)N(Cc2nc(-c3ccc(Cl)cc3)no2)C(C)C)c1OC`, for which the survival was 66%.

On to `Cc1cc(Cl)ccc1NC(=O)CCCn1nc(C)c2c(C)n(-c3ccccc3)nc2c1=O`, for which the survival is 112%.

As for `Cn1nc(-c2ccc(C(=O)Nc3cccc(C(F)(F)F)c3)cc2)c2ccccc2c1=O`, the survival was 57%.

As for `CC1=C(C(=O)Nc2ccccc2Cl)C(c2cccs2)n2ncnc2N1` (configuration not stated), the survival is 101%.

In the case of `N#Cc1c(NC(=O)c2cccs2)sc2c1CCCCC2`, the survival was 87%.

With `COc1ccccc1CN1C(=O)C(=O)c2cccc(C)c21`, the survival is 103%.

Regarding `CCCCN(C)CC(O)Cn1cc(/C=C/C(=O)c2ccc(C)cc2)c2ccccc21` (configuration not stated), the survival is 6% (active).

Take `Cc1oc2ccc(O)c(CN(C)Cc3ccccc3)c2c1C(=O)Nc1ccccc1`: the survival was 92%.

In the case of `O=C(Cn1ccn(-c2ccc(F)c(F)c2)c(=O)c1=O)NCc1ccccc1`, the survival was 62%.

Consider `COc1ccc(NC(=O)c2ccc3c(c2)CCN3S(=O)(=O)c2ccccc2)cc1`, for which the survival was 92%.

With `COc1ccc(N(C(=O)Cn2nnc3ccccc32)C(C(=O)NCc2ccccc2)c2ccc(F)cc2)cc1` (configuration not stated), the survival was 42% (active).

For `CCOc1ccccc1NC(=O)Cn1c(=O)n(Cc2nc(C)no2)c(=O)c2ccccc21`, the survival was 81%.

As for `CCOc1ccccc1CNC(=O)Cn1nc(N2CCN(c3ccccc3)CC2)ccc1=O`, the survival is 84%.

Turning to `Cc1cc(NC(=O)c2cc(-c3ccc(Cl)c(Cl)c3)on2)n(-c2ccccc2)n1`, the survival is 63%.

For the molecule `Cc1ccc(-n2nnnc2CNC(=O)C(C)(C)C)cc1C`, the survival is 46% (active).

As to `CCOc1cc(CNC(=O)c2ccc3c(c2)NC(=O)C2CCCCN32)cc(OCC)c1OCC` (configuration not stated), the survival is 107%.

As to `COc1ccc(C)cc1NC(=O)Cn1c(=O)n(Cc2nc(C)no2)c(=O)c2ccccc21`, the survival is 79%.

On to `CCCCn1c(SCC(=O)NCc2ccc(C)cc2)nc2c(sc3ccccc32)c1=O`, for which the survival was 89%.
